Bioassay records (PubChem)
Peg3 promoter = Peg3 promoter-driven luciferase inhibitors, primary screen, cell-based, HeLa, luciferase luminescence | AID 588405, 2011 | actives 1.7% (n = 360,000) | HeLa PEG-Prom luciferase reporter, overnight | inhibition, % at 20 µM;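 active = inhibition of at least 50% at 20 µM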
CF NFkB block = inhibitors of PAF-induced NF-kB signaling, primary screen, cell-based, GFP fluorescence, uHTS; actives 0.86% (n = 360,000); inhibition, % at 5 µM; AID 588850, 2011; KKLEB NF-kB-GFP reporter, GFP fluorescence overnight;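 active = at least 50% inhibition at 5 µM, scaled per plate between neutral and stimulator controls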;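 also: PAF is a Pseudomonas aeruginosa culture filtrate used as stimulus; plate controls were PAF-stimulated DMSO wells for no effect and unstimulated DMSO wells for full effect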
ABHD5-PLIN5 inh = ABHD5-PLIN5 interaction inhibitors, primary screen, cell lysate, split luciferase complementation, luminescence; actives 0.78% (n = 360,000); inhibition, % at 4 µM; Split G. princeps luciferase complementation, 4 h;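 active = inhibition above the mean inhibition across every tested compound plus 3 SD, cut at about 22% in these data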;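 also: 0% = DMSO only wells and the 100% control is not disclosed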
Target sequence (Q00G26 whole entry, looked up): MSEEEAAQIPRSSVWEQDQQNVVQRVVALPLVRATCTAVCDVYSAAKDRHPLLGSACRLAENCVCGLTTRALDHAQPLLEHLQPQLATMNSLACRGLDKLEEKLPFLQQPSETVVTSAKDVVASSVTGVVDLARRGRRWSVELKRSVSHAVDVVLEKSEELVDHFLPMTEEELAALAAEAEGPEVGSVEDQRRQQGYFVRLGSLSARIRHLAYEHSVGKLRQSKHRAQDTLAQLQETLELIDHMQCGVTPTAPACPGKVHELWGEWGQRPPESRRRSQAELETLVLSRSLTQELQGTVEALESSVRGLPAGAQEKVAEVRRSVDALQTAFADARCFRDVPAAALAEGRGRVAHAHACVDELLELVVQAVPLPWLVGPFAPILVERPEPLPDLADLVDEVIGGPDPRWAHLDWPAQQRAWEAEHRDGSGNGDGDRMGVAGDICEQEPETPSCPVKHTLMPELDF
Target sequence (Q8WTS1 whole entry, looked up): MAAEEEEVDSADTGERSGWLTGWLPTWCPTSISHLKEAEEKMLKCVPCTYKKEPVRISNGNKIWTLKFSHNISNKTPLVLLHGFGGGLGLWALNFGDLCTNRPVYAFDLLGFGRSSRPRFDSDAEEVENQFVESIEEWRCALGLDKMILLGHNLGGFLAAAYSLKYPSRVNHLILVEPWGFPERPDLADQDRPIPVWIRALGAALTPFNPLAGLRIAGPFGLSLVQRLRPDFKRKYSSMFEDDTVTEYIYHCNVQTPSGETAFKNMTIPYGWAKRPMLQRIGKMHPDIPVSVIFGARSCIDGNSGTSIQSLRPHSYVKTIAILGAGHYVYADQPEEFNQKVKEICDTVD
HIF-2a inh = HIF-2a reporter inhibitors, primary screen, luminescence, 786-0 RCC cells; inhibition, % at 18.8 µM; 786-0 RCC cells HIF-2a reporter, luciferase luminescence, overnight; actives 0.72% (n = 360,000); AID 624352, 2012;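 active = inhibition of the luminescence signal of 40% or more relative to plate controls, in a single-dose primary screen at 18.75 µM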
TRPM1 prom inh = inhibitors of MITF-dependent TRPM1 promoter reporter, primary screen, cell-based, SK-MEL-5, single point, luciferase; SK-MEL-5 TRPM1 promoter luciferase, 24 h; inhibition, % at 12.5 µM; actives 0.83% (n = 330,000); AID 488899, 2010;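 active = mean inhibition across replicates of 60% or more, whatever share of single replicates reaches that level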
KKLEB tox = cytotoxicity in KKLEB CF airway cells, primary screen, cytotoxicity control for CF NF-kB inhibitor project, cell-based, uHTS, fluorescence assay plates. KKLEB CF airway cells viability, ATPlite luminescence, overnight; stronger effect = lower value; cells stimulated with P. aeruginosa culture filtrate. activity change (cytotoxicity), % at 5 µM. actives 0.36% (n = 360,000);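 active = corrected activity change at or below -50% at 5 µM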
CF NFkB inh conf = inhibitors of PAF-induced NF-kB signaling, retest, confirmation, cell-based, GFP fluorescence, single concentration; KKLEB CF airway cells, overnight; inhibition, % at 5 µM; shares compounds with CF NFkB block; AID 602472, 2012; actives 64% (n = 1,300); in the data active = inhibition above about 40%;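 also: stimulus PAF is a Pseudomonas aeruginosa filtrate and not platelet activating factor; plate controls were DMSO wells with stimulus for no effect and unstimulated DMSO wells for full effect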
ABHD5 PLIN5 conf = ABHD5-PLIN5 interaction inhibitors, confirmation, biochemical, luminescence; shares compounds with ABHD5-PLIN5 inh; inhibition, % at 4 µM; actives 67% (n = 2,200); AID 651612, 2012; in the data active = inhibition above about 23%;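 also: 0% = DMSO vehicle wells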
HNF4 counter = HNF4 dimerization inhibitors, counter-screen for ABHD5-PLIN5 interaction inhibitor project, biochemical, split-luciferase complementation, luminescence | inhibition, % at 4 µM | shares compounds with ABHD5-PLIN5 inh | actives 77% (n = 2,200);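 active = mean inhibition across replicate wells exceeding the computed hit threshold, cut at about 13% in these data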;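 also: light from luciferase halves that rejoin when HNF4 fusion proteins dimerize; 0% = DMSO only wells and the 100% control is not given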
Mdm2 MdmX conf = retested Mdm2-MdmX interaction blockers, confirmation, cell-based, luminescence, single concentration, set 2. shares compounds with HIF-2a inh. SaOS-2 split-luciferase Mdm2/MdmX complementation. inhibition, % at 8 µM. actives 99% (n = 740);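 active = mean inhibition of the luminescence signal across two replicates at or above 26 percent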
HIF-2a inh conf = HIF-2a reporter inhibitor retest, confirmation, luminescence, 786-0 RCC cells; shares compounds with HIF-2a inh; HIF-2a luciferase reporter luminescence, overnight; inhibition, % at 18.8 µM; actives 56% (n = 1,800);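 active = mean inhibition across four replicates of at least 40 percent at the single tested concentration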
HIF-1a counter = HIF-1a luciferase reporter signal reduction – MiaPaCa-2 cells, single concentration, counter-screen for HIF-2a inhibitor project, confirmation; MiaPaCa-2 HIF-1a luciferase reporter, desferoxamine, overnight; actives 72% (n = 1,800); shares compounds with HIF-2a inh; AID 651589, 2012; inhibition, % at 18.8 µM;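 active = mean inhibition of the reporter signal across four replicates at the single tested dose of 50% or more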
The depositor's hits bear a star. Only some compounds are listed: those with a hit (about 3.1% of all), similar ones and a draw of the others.

What do the screens show for `Cc1csc(CNc2ncnc3ccc(-c4ccoc4)cc23)c1`?
Peg3 promoter: -21.3; CF NFkB block: 71.4*; ABHD5-PLIN5 inh: 9.5; HIF-2a inh: -2.4; TRPM1 prom inh: -11.5; KKLEB tox: -19.7; CF NFkB inh conf: 83.1*; Mdm2 MdmX conf: 87.0*

What do the screens show for `O=C(NC(c1ccc(-c2ccccc2)cc1)c1cnccn1)C1CCN(CCN2C(=O)c3ccccc3C2=O)CC1` (stereo not given)?
Peg3 promoter: 5.1; CF NFkB block: 0.4; ABHD5-PLIN5 inh: 1.7; HIF-2a inh: 6.0; KKLEB tox: 1.3

Results for O=C(c1ccc(S(=O)(=O)c2ccc(F)cc2)c([N+](=O)[O-])c1)N1CCCCCC1 ?
Peg3 promoter: 17.7; CF NFkB block: 54.3*; ABHD5-PLIN5 inh: -3.9; HIF-2a inh: 52.9*; TRPM1 prom inh: 47.8; KKLEB tox: -20.8; CF NFkB inh conf: 38.8; HIF-2a inh conf: 3.3; HIF-1a counter: 49.1

What do the screens show for `CC1CCN(CC(CS(=O)(=O)c2ccc([N+](=O)[O-])cc2)N2CCC(C)CC2)CC1` (stereo not given)?
Peg3 promoter: 108.2*; CF NFkB block: 96.5*; ABHD5-PLIN5 inh: -0.1; HIF-2a inh: 92.8*; TRPM1 prom inh: 84.1*; KKLEB tox: -42.3; CF NFkB inh conf: 88.0*; Mdm2 MdmX conf: 103.2*; HIF-2a inh conf: 23.8; HIF-1a counter: 106.9*

Results for Cc1[nH]c2ccccc2c1CC#N ?
Peg3 promoter: 4.8; CF NFkB block: -12.3; ABHD5-PLIN5 inh: 1.2; HIF-2a inh: 21.1; TRPM1 prom inh: -0.4; KKLEB tox: 0.6

What do the screens show for `Brc1ccc2ncnc(NCc3ccccc3)c2c1`?
Peg3 promoter: 12.9; CF NFkB block: 74.9*; ABHD5-PLIN5 inh: -2.6; HIF-2a inh: 24.6; TRPM1 prom inh: 3.9; KKLEB tox: -38.0; CF NFkB inh conf: 81.0*; Mdm2 MdmX conf: 89.9*

Results for COC(=O)c1ccc2c(c1)C(C)(C)C(/C=C/c1ccccc1O)=[N+]2C ?
Peg3 promoter: 105.5*; CF NFkB block: 64.0*; ABHD5-PLIN5 inh: 63.6*; HIF-2a inh: 95.5*; TRPM1 prom inh: 105.0*; KKLEB tox: -38.7; CF NFkB inh conf: 96.6*; ABHD5 PLIN5 conf: 98.3*; HNF4 counter: 94.9*; Mdm2 MdmX conf: 103.5*; HIF-2a inh conf: 98.8*; HIF-1a counter: 105.0*

What do the screens show for `O=C(NCc1cccnc1)c1ccc(COc2ccccc2Cl)o1`?
Peg3 promoter: 10.1; CF NFkB block: 26.2; ABHD5-PLIN5 inh: -2.5; HIF-2a inh: 8.3; KKLEB tox: -15.9

How did Nc1ncc([N+](=O)[O-])c(N2CCCCCC2)n1 do in these assays?
Peg3 promoter: 13.7; CF NFkB block: 67.1*; ABHD5-PLIN5 inh: -4.8; HIF-2a inh: 7.7; TRPM1 prom inh: -3.6; KKLEB tox: 2.3; CF NFkB inh conf: 91.3*; Mdm2 MdmX conf: 84.2*

What do the screens show for `COCCSc1ccccc1C(=O)Nc1ccc(Br)cc1`?
Peg3 promoter: -14.4; CF NFkB block: 2.6; ABHD5-PLIN5 inh: -6.3; HIF-2a inh: -38.0; TRPM1 prom inh: -9.1; KKLEB tox: 2.6

What do the screens show for `Cc1cccc(/C=C(\c2nc3ccccc3[nH]2)S(=O)(=O)c2ccccc2)c1`?
Peg3 promoter: 112.4*; CF NFkB block: 54.6*; ABHD5-PLIN5 inh: 42.5*; HIF-2a inh: 88.2*; TRPM1 prom inh: 86.1*; KKLEB tox: -25.3; CF NFkB inh conf: -178.8; ABHD5 PLIN5 conf: 84.5*; HNF4 counter: 67.5*; HIF-2a inh conf: 91.9*; HIF-1a counter: 104.8*

How did Cc1cc(N2CCN(C(=O)c3ccoc3)CC2)n2nc(-c3ccccc3)cc2n1 do in these assays?
Peg3 promoter: 7.7; CF NFkB block: -22.4; ABHD5-PLIN5 inh: -2.4; HIF-2a inh: 6.0; KKLEB tox: 3.9

How did c1cncc(CNc2ncnc3ccc(-c4ccoc4)cc23)c1 do in these assays?
Peg3 promoter: 18.6; CF NFkB block: 79.9*; ABHD5-PLIN5 inh: 3.0; HIF-2a inh: 11.1; TRPM1 prom inh: 6.8; KKLEB tox: 0.3; CF NFkB inh conf: 88.1*; Mdm2 MdmX conf: 87.0*

What do the screens show for `CCCCOC(=O)/C=C\C(=O)NC(N)=O`?
Peg3 promoter: 11.3; CF NFkB block: 56.8*; ABHD5-PLIN5 inh: 51.0*; HIF-2a inh: 31.7; TRPM1 prom inh: 2.3; KKLEB tox: -10.3; CF NFkB inh conf: -15.2; ABHD5 PLIN5 conf: 70.9*; HNF4 counter: 57.5*

Results for N#CC1(NC(=O)Cn2ncc(Cl)c(Cl)c2=O)CCCCC1 ?
Peg3 promoter: 93.5*; CF NFkB block: 80.7*; ABHD5-PLIN5 inh: 10.1; HIF-2a inh: 86.6*; TRPM1 prom inh: 48.7; KKLEB tox: 2.7; CF NFkB inh conf: 13.9; HIF-2a inh conf: 58.9*; HIF-1a counter: 107.0*
